Reference: ChEMBL document CHEMBL4513141, “CO-ADD screening of NIH (USA) - Clinical Collection” (2021)
Measured potencies and affinities stand elsewhere.

How the values were obtained:
Staphylococcus aureus = details: Concentration 20 uM; ASSAY_TEST Inhibition of Bacterial Growth; detection method Absorption (OD600); MEDIA CAMHB; plate type 384well; NBS; CORNING #3640; time 18 hr
Escherichia coli = details: Concentration 20 uM; ASSAY_TEST Inhibition of Bacterial Growth; detection method Absorption (OD600); MEDIA CAMHB; plate type 384well; NBS; CORNING #3640; time 18 hr

Compound | Inhibition (Staphylococcus aureus) [%] | Inhibition (Escherichia coli) [%]
Cl.O=C1c2cccc3c2[C@H](CCC3)CN1[C@@H]1CN2CCC1CC2 [PALONOSETRON HYDROCHLORIDE] | 8.38 | 4.34
CC[C@@H](C(N)=O)N1CCCC1=O | 18.53 | 0.96
C#C[C@]1(O)CC[C@H]2[C@@H]3CCC4=CC(=O)CC[C@@H]4[C@H]3CC[C@@]21C [NORETHINDRONE] | -0.74 | 4.04
O=C(O[C@@H]1Cc2c(O)cc(O)cc2O[C@@H]1c1cc(O)c(O)c(O)c1)c1cc(O)c(O)c(O)c1 [EPIGALOCATECHIN GALLATE] | 13.39 | 5.85
Cc1c(O)c(=O)ccn1C [DEFERIPRONE] | 9.56 | -6.38
CN(C)CCC=C1c2ccccc2CCc2ccccc21.Cl [AMITRIPTYLINE HYDROCHLORIDE] | 5.1 | 1.2
COC(=O)C1=C(C)NC(C)=C(C(=O)OC)C1c1ccccc1[N+](=O)[O-] [NIFEDIPINE] | 16.67 | 3.8
CC(C)(C)NCC(O)c1cc(O)cc(O)c1.O=S(=O)(O)O (configuration not stated) | 5.47 | 5.21
CS(=O)(=O)Nc1ccc(Cc2noc(-c3ccc4[nH]cc(CCN)c4c3)n2)cc1.O.O | 12.02 | 7.87
C[C@]12CC[C@H](O)CC1=CC[C@@H]1[C@@H]2CC[C@]2(C)C(=O)CC[C@@H]12 [PRASTERONE] | 13.56 | 2.6
C[N+]1(C)CCCC(OC(=O)C(O)(c2ccccc2)c2ccccc2)C1.[Br-] (configuration not stated) [MEPENZOLATE BROMIDE] | 1.79 | 3.23
C[C@]12CC(C=O)=C(O)C[C@@H]1CC[C@@H]1[C@@H]2CC[C@@]2(C)[C@H]1CC[C@]2(C)O | 4.66 | 7.86
CC[C@@H]1/C=C/C=C/C[C@H](C)[C@@H](O)[C@](C)(O)C(=O)[C@H](C)[C@@H](O)[C@H](C)C(=O)[C@H](C)[C@@H](O)[C@H](C)/C=C/C(=O)O[C@H]2[C@@H](C)[C@@H](CC1)O[C@@]1(CC[C@@H](C)[C@@H](C[C@H](C)O)O1)[C@@H]2C | 9.12 | 0.23
NCCc1ccccn1 | 1.79 | 8.78
CC(=O)CC(c1ccccc1)c1c([O-])c2ccccc2oc1=O.[Na+] (configuration not stated) [WARFARIN SODIUM] | 12.98 | -2.34
CCOC(=O)c1ncn2c1CN(C)C(=O)c1cc(F)ccc1-2 [FLUMAZENIL] | -0.36 | -2.76
